# GAA glycogen mod: qHTS Assay for Inhibitors and Activators of Human alpha-Glucosidase Cleavage of Glycogen; Lysosomal alpha-glucosidase (Homo sapiens), P10253; recombinant GAA, glycogen substrate, Amplex Red glucose oxidase fluorescence; Potency, µM (series often up to 76.4 µM), for inactives: top-dose activity change, negative = inhibition, hits mostly inhibitors; 300,000 tested, 0.38% active;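 further: potency means the concentration at half of the fitted maximal effect; 0% = full enzyme reaction and -100% = no-enzyme basal signal; the screen sought inhibitors and activators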
#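 Recombinant human enzyme (4 nM); glycogen substrate; 37 C, 40 min, pH 5.0. Readout: coupled glucose oxidase/Amplex Red fluorescence.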
# GLA inh pH 4.5: qHTS Assay for Inhibitors of Human alpha-Galactosidase at pH 4.5; 230,000 tested, under 10 active; Alpha-galactosidase A (Homo sapiens), P06280; AID 1467, 2008; purified enzyme, 4-MU-alpha-Gal fluorescence, pH 4.5; activity change, negative = inhibition, % at 105 µM;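 further: 0% = full activity with enzyme and -100% = basal without enzyme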
# Target sequence (P06280 whole entry, looked up): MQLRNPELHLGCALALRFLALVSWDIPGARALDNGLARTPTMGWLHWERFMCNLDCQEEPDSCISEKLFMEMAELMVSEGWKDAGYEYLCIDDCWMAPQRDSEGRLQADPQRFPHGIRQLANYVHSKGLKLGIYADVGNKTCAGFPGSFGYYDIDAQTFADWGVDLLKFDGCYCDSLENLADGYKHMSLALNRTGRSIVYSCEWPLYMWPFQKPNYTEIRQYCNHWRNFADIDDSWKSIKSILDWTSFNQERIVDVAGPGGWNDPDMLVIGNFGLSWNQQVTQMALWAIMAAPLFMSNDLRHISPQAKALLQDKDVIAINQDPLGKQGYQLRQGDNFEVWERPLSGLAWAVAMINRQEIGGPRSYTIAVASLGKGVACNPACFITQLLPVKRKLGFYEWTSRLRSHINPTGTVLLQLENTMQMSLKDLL
# aGlu spleen mod: qHTS Assay for Inhibitors and Activators of Human alpha-Glucosidase From Spleen Homogenate | AID 2112, 2009 | Potency, µM (top dose mostly 79.9 µM), for the others: at the top dose activity change, negative = inhibition, actives largely listed as inhibitors | Lysosomal alpha-glucosidase (Homo sapiens), P10253 | human spleen homogenate, 4-MU-alpha-glucoside fluorescence | 240,000 tested, 0.006% active;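 further: potency means the concentration at half of the fitted maximal effect; 0% = enzyme with vehicle and -100% = no enzyme basal signal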
#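 Enzyme source: human spleen homogenate, 1 ug/well. Buffer 50 mM citric acid/K phosphate pH 5.0, 0.01% Tween-20. 4-MU-alpha-glucoside 1 mM; 37 C x 40 min; NaOH/glycine stop; fluorescence.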
# N370S GC mod: qHTS Assay for Inhibitors and Activators of N370S glucocerebrosidase as a Potential Chaperone Treatment of Gaucher Disease. Lysosomal acid glucosylceramidase (Homo sapiens), P04062. N370S GC spleen homogenate, 4MU-glucoside fluorescence. Potency, µM (doses to about 59.4 µM), for inactives: at the top dose activity change, negative = inhibition, usual class: inhibitors. 330,000 tested, 0.092% active;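 further: potency means the concentration at half of the fitted maximal effect; 0% = full enzyme activity and -100% = no enzyme basal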
# GAA inh: qHTS Assay for Inhibitors of Human alpha-Glucosidase as a Potential Chaperone Treatment of Pompe Disease; Lysosomal alpha-glucosidase (Homo sapiens), P10253; Potency, µM (top dose mostly 76.9 µM), for the others: at the top dose activity change, negative = inhibition, actives largely listed as inhibitors; AID 1466, 2008; 200,000 tested, 0.005% active; purified human GAA, 4-MU-alpha-glucoside fluorescence;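 further: potency means the concentration at half of the fitted maximal effect; plate controls were uninhibited enzyme wells for no effect and no-enzyme background for full effect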
#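 Read-out is 4-methylumbelliferone fluorescence (Ex 365/Em 440 nm) after NaOH/glycine stop at pH 10. Enzyme 4 nM, substrate 400 uM, pH 5.0 citrate buffer, 20 min room temperature; AC50 from Hill-equation concentration-response.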
# GLA spleen mod: qHTS Assay for Inhibitors and Activators of Human alpha-Galactosidase From Spleen Homogenate; Alpha-galactosidase A (Homo sapiens), P06280; human spleen homogenate, 4MU-alpha-Gal fluorescence, 40 min; Potency, µM (series often up to 80 µM), for the others: top-dose activity change, negative = inhibition, most hits filed as inhibitors; 240,000 tested, 0.008% active; AID 2107, 2009;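 further: potency means the concentration at half of the fitted maximal effect; 0% = enzyme with vehicle and -100% = no enzyme basal signal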
#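 Human spleen homogenate (1 ug) as enzyme source, 4-methylumbelliferyl-alpha-D-galactopyranoside 1 mM final, citrate/phosphate pH 5.0 with 0.01% Tween-20. Compounds 40 min at 37C, NaOH/glycine stop; fluorescence Ex 365/Em 440, Hill-fit AC50.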
# * marks the source's active call; other numbers are inactive results; ? = inconclusive; . = no result shown; [ ] = remark or other dose. Rows were chosen to be rich in hits. Some 0.41% of all compounds tested hit in one or more screens of this group. The call rests on the fitted dose curve; in most records, active means well fitted curve in the direction sought with a large enough effect; inconclusive means small, poorly fitted or top-dose-only effect, or another doubt; inactive means no such curve, though single readings can be large; an effect the other way counts as inactive or inconclusive.
SMILES,GAA glycogen mod,GLA inh pH 4.5,aGlu spleen mod,N370S GC mod,GAA inh,GLA spleen mod
CC(C)(C)NC(=O)C(c1ccncc1)N(Cc1cccs1)C(=O)Cn1nnc(-c2cccs2)n1 (stereo unspecified),28µM*,-2,-4%,3%,-7%,1%
COc1ccc(NCc2ccc([N+](=O)[O-])s2)cc1,?,5,1%,-4%,0%,3%
OC[C@@H]1O[C@H](O)[C@H](O)[C@@H](O)[C@@H]1O,.,.,-4%,1%,.,-10%
c1ccc(CNc2nc(-c3ccccc3)nc3ccccc23)cc1,-12%[76.3 µM],.,.,?,.,.
O=C(NNC(=O)c1cccnc1)NC1CCCCC1,-3%,-2,-1%,-7%,2%,1%
O=C(NCc1ccccn1)C1(C(F)(F)F)CC(CCCO)CCCO1 (stereo unspecified),.,.,-6%,-1%,.,-4%
O=C1CCCC2=C1Sc1ccccc1N2,7.1µM*,3,8%,3%,.,4%
COc1cc(/C=N/Nc2ccccc2)ccc1O,?,.,.,-8%,.,.
COc1ccc(C2=NC(c3ccc(Cl)cc3)C(c3ccc(Cl)cc3)N2C(=O)N2CCNC(=O)C2)c(OC(C)C)c1 (stereo unspecified),.,.,0%,-3%,.,4%
Cc1ccc(CNc2ccc(N3CCOCC3)c(Cl)c2)cc1,.,.,.,9%,.,.
C#CCOc1ccc(C(=O)N(C)c2ccccc2I)cc1,.,.,-6%,-5%,.,4%
c1ccc(-c2ccc(N3CCCC4(CCNCC4)C3)cc2)cc1,.,.,-3%,16µM*,.,-3%
Nc1nonc1N/N=C/c1c(O)ccc2ccccc12,9.9µM*,-8,-2%,-4%,?,6%
CC(C)c1ccc(NC(=S)Nc2cccc3ccccc23)cc1,40µM*,.,.,-13%,.,.
N#C/C(=C/c1ccc(F)cc1)C(N)=S,35µM*,-6,-5%,16%,?,-3%
NC(=O)C1CCCN1C(=O)C(Cc1cnc[nH]1)NC(=O)C1CCC(=O)N1 (stereo unspecified),.,.,0%,-3%,.,3%
CC(C)(C)c1ccc(S(=O)(=O)/C=C\C#N)cc1,.,-3,-3%,-1%,.,13%
NCCCCCCNc1nc2c(N)ncnc2n1[C@@H]1O[C@@H]2COP(=O)(O)O[C@H]2[C@H]1O,.,.,-1%,-2%,.,2%
CCOc1ccc(N(CC)S(=O)(=O)c2c(C)[nH]c(=O)[nH]c2=O)cc1,-2%,.,.,-6%,.,.
CC(C)c1ccc(O)c(N)c1,10µM*,-15,-8%,0%,2%,4%
COc1cc(CNc2ccc(N3CCN(C(C)=O)CC3)cc2)ccc1OCc1ccc(F)cc1,25µM*,5,1%,-17%,2%,5%
CCOC(=O)c1c(C)n(-c2ccc(OC)cc2)c2ccc(O)c(CN(C)C)c12,-14%,2,-4%,4%,.,-2%
c1ccc(Nc2nc(-c3ccoc3)nc3ccccc23)cc1,.,.,5%,13µM*,.,13%
CCCCn1c(CN2CCN(c3cccc(Cl)c3)CC2)nc2c1c(=O)n(C)c(=O)n2C,-1%,-20,-17%,-8%,?,35µM*
C#Cc1cccc(Nc2ncnc3cc(OC)c(OC)cc23)c1,.,.,2%,-5%,.,3%
SMILES,GAA glycogen mod,GLA inh pH 4.5,aGlu spleen mod,N370S GC mod,GAA inh,GLA spleen mod
COc1cc(OC)c2c(c1C(CCN1CCOCC1)c1ccc(N(C)C)cc1)OC(=O)CC2c1ccc(N(C)C)cc1 (stereo unspecified),1%,-2,-7%,10µM*,.,4%
COc1ccc(NCc2ccc(OC)c(Cn3ccnc3)c2)c(OC)c1,7µM*,.,.,-3%,.,.
CCN(/C(N)=N/c1nc(C)cc(C)n1)c1ccccc1,-9%[76.3 µM],.,.,-23%,.,.
CNC(=S)Nc1ccc(Br)cc1,-4%,-16,-1%,6%,5%,-4%
OCC1CCCN(C(=S)Nc2ccc(Nc3ccccc3)cc2)C1 (stereo unspecified),25µM*,3,-8%,-6%,-12%,2%
O=C1COCCN1,.,.,10%,2%,.,11%
CNc1nc2c3ccccc3n(C(C)=O)c2s1,25µM*,-4,5%,3%,0%,0%
CCc1ccc(NC(=O)CN(c2ccc(OC)cc2)S(=O)(=O)c2c(C)[nH]c(=O)[nH]c2=O)cc1,-6%[76.3 µM],.,.,3.2µM*,.,.
Cc1ccc(-c2nc(Nc3ccc(N4CCOCC4)cc3)c3ccccc3n2)cc1,-9%,-13,-1%,14µM*,.,9%
C[C@H]1Cc2c(COc3ccccc3)nc3c(c2CO1)CN(C(=O)C1CC1)CC3,.,4,4%[17.4 µM],-8%[12.8 µM],.,3%[17.5 µM]

# Screening data: PubChem BioAssay, National Center for Advancing Translational Sciences (NCATS)
